Screening results deposited in PubChem BioAssay by Broad Institute.
BL2 CD40 inh: CD40 pathway inhibition in BL2 cells; BL2 NF-kB luciferase reporter, CD40L-induced, 4 h; inhibition, % at 10 µM; 83,000 tested, 0.94% active;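 active means mean inhibition of at least 50% with a set share of replicates also reaching that level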;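 further: 0% = neutral control wells and 100% = IKK inhibitor VII at 50 µM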
* marks the source's active call; other numbers are inactive results; ! = a repeat was not active; [ ] = remark or other dose. The full list was thinned out, with hits kept by preference.

SMILES	BL2 CD40 inh
O=C([C@H]1N[C@H]2c3cccc(=O)n3C[C@H]2[C@@H]1CO)N1CCCCC1	1[25 µM]
OC[C@@H]1Nc2ccc(C#Cc3cccnc3)cc2[C@@H]2NCC[C@H]12	-2[25 µM]
N#Cc1ccc(-c2ccc([C@H]3[C@H](CO)N4CCCCN(C(=O)Cc5ccccc5)C[C@@H]34)cc2)cc1	17[25 µM]
COc1ccc(OC(=O)N(C)C[C@H]2OCc3ccccc3-c3c(n(C)c4ccccc34)C(=O)N([C@@H](C)CO)C[C@@H]2C)cc1	15
COC(=O)[C@H]1[C@H](CO)[C@H]2Cn3c(ccc(-c4ccccc4)c3=O)[C@@H]1N2S(=O)(=O)c1ccccc1C	-12[25 µM]
O=C(Cc1ccccn1)N1CCCCN2[C@@H](CO)[C@H](c3ccc(Br)cc3)[C@@H]2C1	-1[25 µM]
C[C@@H]1CN([C@@H](C)CO)C(=O)c2c(c3ccccc3n2C)-c2ccccc2CO[C@H]1CN(C)C(=O)Oc1ccccc1	34
CCN(CCCl)c1cc(CN(C)C)cc(NC(=O)c2ccc(C(=O)Nc3cc(CN(C)C)cc(N(CC)CCCl)c3)cc2)c1	108*
CC(=NNC(=S)N1CC2CCC(CC2)C1)c1nccs1	66*
C=CCN1[C@@H]2CN(C(C)=O)C[C@H]1C2c1ccc(Br)cc1 (some centres not stated)	11
O=C(Cc1ccccn1)N1CCCCN2[C@H](C1)[C@@H](c1ccc(-c3ccccc3F)cc1)[C@@H]2CO	17[25 µM]
CS(=O)(=O)N1C[C@@H]2N[C@H](C1)C2c1ccc(Br)cc1 (some centres not stated)	-4
O=C(C1CC1)N1C[C@@H]2N[C@H](C1)[C@@H]2c1ccc(-c2ccncc2)cc1	70*
CC=Cc1ccc2n(c1=O)C[C@H]1[C@H](CO)[C@@H](C(=O)OC)[C@@H]2N1S(=O)(=O)c1ccccc1C (mixture of isomers)	4[25 µM]
C/C=C/c1ccc(C2[C@H]3CNC[C@@H]2N3CC2CCCCC2)cc1 (some centres not stated)	-1
Cc1cccc(S(=O)(=O)N2[C@@H]3c4ccc(-c5ccc(F)cc5)c(=O)n4C[C@H]2[C@H](CO)[C@H]3C(=O)O)c1	-1[25 µM]
CC(C)=CCCN1CCC(NC(=O)[C@](O)(c2ccccc2)C2CCCC2)CC1	-2[25 µM]
Oc1ccc2c3c1OC1c4oc5ccccc5c4CC4(O)C(C2)N(CC2CC2)CCC314 (configuration not stated)	1[25 µM]
COP(=S)(OC)SCN1C(=O)c2ccccc2C1=O	32*
FC(F)(F)CN1C[C@@H]2C(c3ccccc3)[C@H](C1)N2CC1CC1 (some centres not stated)	3
CC1=CC2OC3CC4OC(=O)C=CC=CC(C(C)O)OCC(O)C5(C)OC5C(=O)OCC2(CC1O)C4(C)C31CO1 (configuration not stated)	86*
N#CC(C#N)=NNc1cccc(Cl)c1	75*[25 µM]
O=C(Cc1ccccn1)N1CCCCN2[C@@H](CO)[C@@H](c3ccc(-c4ccccc4F)cc3)[C@@H]2C1	15[25 µM]
CC(C)NC(=O)N1C[C@@H]2C(c3ccccc3)[C@H](C1)N2CC1CC1 (some centres not stated)	-3
C[C@]12CC[C@H]3[C@@H](CCC4=CC(=O)CC[C@@]43C)[C@@H]1CC[C@H]2O	1[25 µM]
SMILES	BL2 CD40 inh
CCC(=O)N1[C@@H]2Cn3c(ccc(C4=CCCC4)c3=O)[C@H]1[C@@H](C(=O)OC)[C@@H]2CO	-7[25 µM]
Clc1ccc(CSC(Cn2ccnc2)c2ccc(Cl)cc2Cl)cc1 (configuration not stated)	49*
CN(C)CC#Cc1ccc([C@H]2[C@@H](CO)N3CCCCN(C(=O)Cc4ccccn4)C[C@H]23)cc1	-6[25 µM]
O=C(Cc1ccccn1)N1CCCCN2[C@H](CO)[C@H](c3ccc(Br)cc3)[C@H]2C1	-4[25 µM]
C/C=C/c1ccc(C2[C@@H]3CN(Cc4cccnc4)C[C@H]2N3)cc1 (some centres not stated)	-3
CN1C[C@@H]2N[C@H](C1)C2c1ccc(Br)cc1 (some centres not stated)	0
CC(=O)OC(C)(C)/C=C/C(=O)C(C)(O)C1C(O)CC2(C)C3CC=C4C(CC(O)C(=O)C4(C)C)C3(C)C(=O)CC12C (configuration not stated)	60*
Clc1ccc(C2=CCCC3CCC2N3)cn1 (configuration not stated)	-14[25 µM]
C[C@]12CC[C@@H](O)C[C@@H]1CC[C@@H]1[C@@H]2CC[C@]2(C)[C@@H](C(=O)CO)CC[C@@H]12	-8[25 µM]
OC[C@@H]1Nc2ccc(C#Cc3cccnc3)cc2[C@H]2NCC[C@@H]12	6[25 µM]
CC(=O)N1C[C@@H]2N[C@H](C1)C2c1ccc(Br)cc1 (some centres not stated)	-8
COc1cccc(CN2CC3(C2)[C@H](c2ccccc2)[C@H](CO)N3C(=O)Cc2ccccc2)c1	12[25 µM]
CC=Cc1ccc2n(c1=O)C[C@H]1[C@H](CO)[C@@H](C(=O)OC)[C@@H]2N1C(=O)CC1CC1 (mixture of isomers)	-2[25 µM]
O=C(Cc1ccncc1)N1CCCCN2[C@H](CO)[C@@H](c3ccc(-c4ccncc4)cc3)[C@H]2C1	6[25 µM]
